A number with no mark means an inactive call. Inconclusive results are not listed. Where a call stands in place of a potency, no number is given. Active and inactive are the calls of the source. Unless noted, calls come from the whole dose curve; as a rule, active = well fitted curve in the direction sought with a large enough effect; inconclusive = small, poorly fitted or top-dose-only effect, or another doubt; inactive = no such curve, though single readings can be large; an effect the other way counts as inactive or inconclusive.
What was measured:
[1] = molecular target: Lysosomal acid glucosylceramidase (Homo sapiens) (UniProt P04062); assay: Glucocerebrosidase-p2 (AID 348; in the data active = potency below about 10 µM; note: potency is the fitted concentration of half-maximal effect); details: purified GBA, blue fluorogenic substrate, 40 min
Procedure, shortened: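 Normal human glucocerebrosidase (0.2 nM) with blue fluorogenic substrate (80 uM final) in citrate/phosphate pH 5.9 with 10mM sodium taurocholate, 0.01% tween-20; 40 min RT, NaOH/glycine stop; fluorescence Ex 365/Em 440; AC50 from a titration from 0.6 nM upwards.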

[2] = AP1 Signaling Pathway (AID 357; active = well fitted curve in either direction with a large enough effect, not every such curve was filed as active;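 note: ME-180 reporter cells stimulated with EGF at its EC50 level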); details: ME-180 AP-1-bla reporter, EGF-induced, beta-lactamase ratio, 5 h; at 7.69 µM (top of the series) unless noted
Procedure, shortened: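 Read-out was the 460nm/530nm emission ratio (excitation 405nm) after CCF4 loading for 2.5 hours at room temperature. Cells carried an AP-1-driven beta-lactamase reporter, were stimulated with EC50 EGF plus compound for 5 hours, and AC50 values came from titrations.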

[3] = molecular target: Cytochrome P450 1A2 (Homo sapiens) (UniProt P05177); assay: p450-cyp1a2 (AID 410; calls by dose curve)
Procedure, shortened: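 20nM CYP1A2, 100uM Luciferin-ME (=Km), 100mM KPO4; cpd 10 min RT; +NADPH regen, 60 min RT; stop/detect 20 min; luminescence. Normalized to furafylline 57 uM = full inhibition.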

[4] = NFAT Signaling Pathway (AID 444; active = well fitted curve in either direction with a large enough effect, not every such curve was filed as active;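 note: carbachol stimulus at about its EC50 of 1 µM final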); details: Jurkat NFAT-bla M1, carbachol, beta-lactamase ratio, 5 h; at 7.69 µM (top of the series) unless noted
Procedure, shortened: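 Read-out: CCF4 FRET ratio (460 nm/530 nm) after 1 h RT dye loading, used for %activity and AC50 from titration series. Cells: Jurkat NFAT-β-lactamase/M1 line, treated with compound plus 1 uM carbachol for 5 h, 37 °C.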

[5] = Stat Signaling Pathway (AID 446; active = well fitted curve in either direction with a large enough effect, not every such curve was filed as active;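 note: ME-180 cervical cancer cells given 40 pM IL-6 alongside compound; SIE-controlled beta-lactamase reporter measured as 460/530 nm FRET emission ratio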); details: ME-180 (cervical carcinoma) SIE beta-lactamase reporter, IL-6 stimulated, 5 h; at 7.69 µM (top of the series) unless noted
Procedure, shortened: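 Overnight-plated ME-180 cells bearing a STAT Inducible Element beta-lactamase reporter; 5 h co-exposure to compound and 40 pM IL-6; values normalized to 300 pM IL-6 and 125 nM JAK inhibitor controls.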

[6] = molecular target: Glucocorticoid receptor (Homo sapiens) (UniProt P04150); assay: GR-GFP Redistribution (AID 450;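 active = compounds whose dose series gives a full or clear partial fitted curve of increased nuclear translocation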; note: potency is the fitted concentration of half-maximal effect); details: U2OS GR-GFP nuclear translocation, laser cytometry, 2 h
[7] = molecular target: Glucocorticoid receptor (Homo sapiens) (UniProt P04150); assay: GR-EFC Redistribution (AID 451; calls by dose curve; note: potency is the fitted concentration of half-maximal effect); details: CHO-K1 GR-EFC translocation, beta-gal luminescence, 2 h
Procedure, shortened: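 Translocation of GR-ED fusion to nuclear EA restores b-gal, read by luminescence after 1 h room-temperature detection. Engineered CHO-K1 biosensor cells, 1,000/well, exposed 2 h at 37 C to titrations up to 46 uM final.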

[8] = molecular target: Mitogen-activated protein kinase 10 (Mus musculus) (UniProt Q61831); assay: JNK3 AlphaScreen Assay (AID 530; active = well fitted curve in either direction with a large enough effect, not every such curve was filed as active;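 note: kinase came from lysate of stimulated human HepG2 cells; signal reports phosphorylation of biotinylated GST-cJun 1-79 at Ser73 with 10 µM ATP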)
Procedure, shortened: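 Kinase buffer: 20 mM Tris-HCl pH 7.6, 10 mM MgCl2, 1 mM DTT, 0.1 mM Na3VO4, 0.01% Tween-20; ATP 10 uM. Substrate biotin-GST-cJun(1-79), enzyme from activated HepG2 lysates. Detection by Ser73 phospho-antibody AlphaScreen.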

[9] = molecular target: 3',5'-cyclic-AMP phosphodiesterase 4B (Homo sapiens) (UniProt Q07343); assay: qHTS Assay for Inhibitors of PDE-IV (AID 607; active = well fitted activation curve with a large enough effect in the main read-out, with a control signal flat, not every such curve was filed as active)
Procedure, shortened: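 Live HEK293 cells with a modified cyclic nucleotide-gated (CNG) channel report intracellular cAMP via membrane-potential dye fluorescence (ex 535/em 590 nm). Endogenous PDE-IV was targeted. Compounds were tested at up to 22.9 uM final; RO 20-1724 100 uM served as control.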

[10] = molecular target: Tyrosyl-DNA phosphodiesterase 1 (Homo sapiens) (UniProt Q9NUW8); assay: Confirmation Assay for Inhibitors of Tyrosyl-DNA Phosphodiesterase (TDP1) (AID 489007); details: recombinant human TDP1 enzymatic activity, dose-response; note: potency is the fitted concentration of half-maximal effect; nearly all actives have a fitted effect of over 40% in size
Procedure, shortened: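 AlphaScreen read-out: streptavidin donor and anti-FITC acceptor beads (10 ug/ml) bind intact substrate, so Tdp1 removal of tyrosine-FITC lowers signal. Enzyme 1 nM, substrate 15 nM, 5 min reaction at room temperature after 15 min compound preincubation.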

[11] = S16 Schwann cell viability assay (CellTiter-Glo assay) (AID 624031);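 note: native untransfected S16 rat Schwann cells; cellular ATP luminescence as a viability measure; nearly all actives have a fitted effect of over 70% in size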
Procedure, shortened: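 Parental S16 cells, 24 h compound, 37 °C. ATP-luminescence viability; DMSO = 0% activity, empty wells as reference; curves classified by fit quality and efficacy.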

[12] = S16 Schwann cell PMP22 intronic element firefly luciferase assay (AID 624032); note: nearly all actives have a fitted effect of over 30% in size
Procedure, shortened: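 Luciferase reporter of PMP22 intronic-element expression in stably transfected S16 rat Schwann cells, read by ONE-Glo luminescence after 24 h compound exposure at 37 C. Activity scaled between DMSO (0%) and positive-control PTC124; concentration-effect curves quality-classified.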

[13] = S16 Schwann cell PMP22 intronic element beta-lactamase assay (AID 624044; calls by dose curve; note: nearly all actives have a fitted effect of over 15% in size)
Procedure, shortened: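 Beta-lactamase reporter under a PMP22 intronic regulatory element in stable S16 rat Schwann cells; 24 h compound exposure. 460 nm blue signal normalized between DMSO (0%) and potassium clavulanate, with 535 nm FRET tracking viability; curves classed by r2 and response.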

[14] = qHTS profiling for inhibitors of Plasmodium falciparum proliferation (AID 504749); note: nearly all actives have a fitted effect of over 60% in size; details: P. falciparum in erythrocytes, SYBR Green DNA, 72 h, at 28.7 µM (top of the series)
Procedure, shortened: (§1)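 In a 72 h erythrocytic culture (37 C, humidified, 5% CO2) at 2.5% hematocrit and 0.3% starting parasitemia, compounds were tested; SYBR Green I in detergent lysis buffer stained parasite DNA overnight.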

3D7 = assay: as above; details: P. falciparum in erythrocytes, SYBR Green DNA, 72 h; series mostly up to 28.7 µM
Procedure, shortened: as §1

7G8 = assay: as above; details: P. falciparum in erythrocytes, SYBR Green DNA, 72 h; series mostly up to 28.7 µM
Procedure, shortened: as §1

AA1029 = assay: as above; details: P. falciparum in erythrocytes, SYBR Green DNA, 72 h; series mostly up to 28.7 µM
Procedure, shortened: as §1

AS120 = assay: as above; details: P. falciparum in erythrocytes, SYBR Green DNA, 72 h; series mostly up to 28.7 µM
Procedure, shortened: as §1

ATS189 = assay: as above; details: P. falciparum in erythrocytes, SYBR Green DNA, 72 h; series mostly up to 28.7 µM
Procedure, shortened: as §1

ATS95 = assay: as above; details: P. falciparum in erythrocytes, SYBR Green DNA, 72 h; series mostly up to 28.7 µM
Procedure, shortened: as §1

C2A = assay: as above; details: P. falciparum in erythrocytes, SYBR Green DNA, 72 h; series mostly up to 28.7 µM
Procedure, shortened: as §1

CP185 = assay: as above; details: P. falciparum in erythrocytes, SYBR Green DNA, 72 h; series mostly up to 28.7 µM
Procedure, shortened: as §1

CP191 = assay: as above; details: P. falciparum in erythrocytes, SYBR Green DNA, 72 h; series mostly up to 28.7 µM
Procedure, shortened: as §1

CP192 = assay: as above; details: P. falciparum in erythrocytes, SYBR Green DNA, 72 h; series mostly up to 28.7 µM
Procedure, shortened: as §1

CP194 = assay: as above; details: P. falciparum in erythrocytes, SYBR Green DNA, 72 h; series mostly up to 28.7 µM
Procedure, shortened: as §1

CP201 = assay: as above; details: P. falciparum in erythrocytes, SYBR Green DNA, 72 h; series mostly up to 28.7 µM
Procedure, shortened: as §1

CP203 = assay: as above; details: P. falciparum in erythrocytes, SYBR Green DNA, 72 h; series mostly up to 28.7 µM
Procedure, shortened: as §1

CP211 = assay: as above; details: P. falciparum in erythrocytes, SYBR Green DNA, 72 h; series mostly up to 28.7 µM
Procedure, shortened: as §1

CP215 = assay: as above; details: P. falciparum in erythrocytes, SYBR Green DNA, 72 h; series mostly up to 28.7 µM
Procedure, shortened: as §1

CP217 = assay: as above; details: P. falciparum in erythrocytes, SYBR Green DNA, 72 h; series mostly up to 28.7 µM
Procedure, shortened: as §1

CP237 = assay: as above; details: P. falciparum in erythrocytes, SYBR Green DNA, 72 h; series mostly up to 28.7 µM
Procedure, shortened: as §1

CP238 = assay: as above; details: P. falciparum in erythrocytes, SYBR Green DNA, 72 h; series mostly up to 28.7 µM
Procedure, shortened: as §1

CP247 = assay: as above; details: P. falciparum in erythrocytes, SYBR Green DNA, 72 h; series mostly up to 28.7 µM
Procedure, shortened: as §1

CP250 = assay: as above; details: P. falciparum in erythrocytes, SYBR Green DNA, 72 h; series mostly up to 28.7 µM
Procedure, shortened: as §1

CP252 = assay: as above; details: P. falciparum in erythrocytes, SYBR Green DNA, 72 h; series mostly up to 28.7 µM
Procedure, shortened: as §1

Glucocorticoid receptor (Homo sapiens), sequence (P04150 whole entry, looked up, the tested form may be a part): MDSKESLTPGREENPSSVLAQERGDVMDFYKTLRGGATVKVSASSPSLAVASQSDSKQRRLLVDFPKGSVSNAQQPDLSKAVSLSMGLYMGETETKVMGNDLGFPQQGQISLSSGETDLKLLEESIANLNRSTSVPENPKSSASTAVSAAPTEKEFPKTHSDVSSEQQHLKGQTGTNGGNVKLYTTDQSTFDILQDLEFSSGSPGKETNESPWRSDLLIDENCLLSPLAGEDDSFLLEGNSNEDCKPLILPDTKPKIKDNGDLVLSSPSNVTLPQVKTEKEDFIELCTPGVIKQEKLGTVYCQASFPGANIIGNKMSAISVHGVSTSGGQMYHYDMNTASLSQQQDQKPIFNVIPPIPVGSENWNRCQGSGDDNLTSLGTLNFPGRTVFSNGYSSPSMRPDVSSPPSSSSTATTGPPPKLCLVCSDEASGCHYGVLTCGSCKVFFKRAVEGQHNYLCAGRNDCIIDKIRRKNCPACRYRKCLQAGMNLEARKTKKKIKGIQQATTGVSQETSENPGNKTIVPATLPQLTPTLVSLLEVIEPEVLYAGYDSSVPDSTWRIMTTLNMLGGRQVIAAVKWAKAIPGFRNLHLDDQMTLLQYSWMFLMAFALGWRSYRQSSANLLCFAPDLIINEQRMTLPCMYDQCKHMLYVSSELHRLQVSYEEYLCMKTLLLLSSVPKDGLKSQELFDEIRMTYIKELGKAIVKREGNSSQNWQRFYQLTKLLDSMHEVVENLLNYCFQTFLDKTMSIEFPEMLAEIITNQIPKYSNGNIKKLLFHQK
Tyrosyl-DNA phosphodiesterase 1 (Homo sapiens), sequence (Q9NUW8 whole entry, looked up): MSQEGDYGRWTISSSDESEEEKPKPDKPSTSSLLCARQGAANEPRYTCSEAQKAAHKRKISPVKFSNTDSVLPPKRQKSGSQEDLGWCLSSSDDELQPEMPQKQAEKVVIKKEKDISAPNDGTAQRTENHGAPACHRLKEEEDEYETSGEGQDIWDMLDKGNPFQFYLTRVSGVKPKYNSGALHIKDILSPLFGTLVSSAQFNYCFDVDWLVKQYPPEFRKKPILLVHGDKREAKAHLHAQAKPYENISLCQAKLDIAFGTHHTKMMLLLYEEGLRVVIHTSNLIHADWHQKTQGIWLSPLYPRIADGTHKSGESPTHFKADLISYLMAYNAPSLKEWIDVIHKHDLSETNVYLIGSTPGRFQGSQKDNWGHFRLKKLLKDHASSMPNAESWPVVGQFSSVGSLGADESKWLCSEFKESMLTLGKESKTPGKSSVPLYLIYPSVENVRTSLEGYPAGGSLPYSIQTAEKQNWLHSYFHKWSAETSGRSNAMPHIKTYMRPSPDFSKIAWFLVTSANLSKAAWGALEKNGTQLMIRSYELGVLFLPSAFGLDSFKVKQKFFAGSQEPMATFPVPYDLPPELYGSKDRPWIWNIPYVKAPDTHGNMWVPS
3',5'-cyclic-AMP phosphodiesterase 4B (Homo sapiens), sequence (Q07343 whole entry, looked up): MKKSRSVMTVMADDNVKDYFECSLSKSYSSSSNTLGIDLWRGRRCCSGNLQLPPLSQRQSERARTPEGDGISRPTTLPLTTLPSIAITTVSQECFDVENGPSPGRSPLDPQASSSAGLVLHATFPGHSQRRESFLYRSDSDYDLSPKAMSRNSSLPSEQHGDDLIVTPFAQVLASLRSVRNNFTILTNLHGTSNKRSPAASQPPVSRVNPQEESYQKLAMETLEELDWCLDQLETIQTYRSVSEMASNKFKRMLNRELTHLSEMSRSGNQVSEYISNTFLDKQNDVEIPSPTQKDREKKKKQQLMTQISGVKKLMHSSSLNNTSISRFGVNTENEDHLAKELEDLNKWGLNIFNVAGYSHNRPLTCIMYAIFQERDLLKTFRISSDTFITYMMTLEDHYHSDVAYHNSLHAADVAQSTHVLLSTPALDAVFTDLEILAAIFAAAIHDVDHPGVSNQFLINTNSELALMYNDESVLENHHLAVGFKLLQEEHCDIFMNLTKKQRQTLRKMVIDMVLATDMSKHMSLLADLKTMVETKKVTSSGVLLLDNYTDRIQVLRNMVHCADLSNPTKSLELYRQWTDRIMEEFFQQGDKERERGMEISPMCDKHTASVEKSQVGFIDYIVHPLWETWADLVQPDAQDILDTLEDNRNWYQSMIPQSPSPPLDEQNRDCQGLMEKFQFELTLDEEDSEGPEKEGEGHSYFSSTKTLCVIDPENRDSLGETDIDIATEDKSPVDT
Cytochrome P450 1A2 (Homo sapiens), sequence (P05177 whole entry, looked up): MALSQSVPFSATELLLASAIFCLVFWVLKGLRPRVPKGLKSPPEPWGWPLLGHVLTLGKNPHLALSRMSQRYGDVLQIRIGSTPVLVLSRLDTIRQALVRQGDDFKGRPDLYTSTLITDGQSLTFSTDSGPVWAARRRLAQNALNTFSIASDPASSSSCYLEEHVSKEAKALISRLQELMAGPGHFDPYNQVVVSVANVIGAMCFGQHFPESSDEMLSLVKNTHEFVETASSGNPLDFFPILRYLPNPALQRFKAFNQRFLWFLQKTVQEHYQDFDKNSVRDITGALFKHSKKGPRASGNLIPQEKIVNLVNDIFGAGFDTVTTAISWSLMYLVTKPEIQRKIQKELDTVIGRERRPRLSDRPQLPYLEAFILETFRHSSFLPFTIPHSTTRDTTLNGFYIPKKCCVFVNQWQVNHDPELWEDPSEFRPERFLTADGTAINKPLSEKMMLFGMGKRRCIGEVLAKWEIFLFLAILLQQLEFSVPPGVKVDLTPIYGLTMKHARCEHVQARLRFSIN
Lysosomal acid glucosylceramidase (Homo sapiens), sequence (P04062 whole entry, looked up): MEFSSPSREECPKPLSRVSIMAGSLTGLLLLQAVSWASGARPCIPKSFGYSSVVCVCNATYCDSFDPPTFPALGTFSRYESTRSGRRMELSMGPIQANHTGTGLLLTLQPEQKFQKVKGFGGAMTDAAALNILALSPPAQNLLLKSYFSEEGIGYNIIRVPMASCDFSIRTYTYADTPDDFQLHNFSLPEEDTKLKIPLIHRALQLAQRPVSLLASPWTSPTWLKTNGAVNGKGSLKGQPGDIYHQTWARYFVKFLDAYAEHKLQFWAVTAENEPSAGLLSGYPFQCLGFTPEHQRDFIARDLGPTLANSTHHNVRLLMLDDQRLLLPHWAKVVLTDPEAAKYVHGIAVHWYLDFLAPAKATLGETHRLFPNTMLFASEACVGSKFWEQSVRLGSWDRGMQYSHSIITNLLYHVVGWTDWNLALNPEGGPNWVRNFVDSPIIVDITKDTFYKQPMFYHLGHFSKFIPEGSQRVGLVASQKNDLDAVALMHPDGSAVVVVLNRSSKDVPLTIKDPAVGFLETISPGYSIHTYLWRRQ

## CN(C)[C@H]1C(=O)C(C(=O)NCN2CCCC2)=C(O)[C@]2(O)C(=O)C3=C(O)c4c(O)cccc4[C@](C)(O)[C@H]3C[C@H]12
[1]
  Potency: > 11.4 µM
[2]
  activity change, negative = inhibition: -4.67%
[3]
  Potency: inactive
[4]
  activity change, negative = inhibition: 6.5%
[5]
  activity, negative = inhibition: -11.7%
[6]
  Potency: > 46 µM
[7]
  Potency: > 9.22 µM
[8]
  Potency: inactive
[9]
  Potency: inactive
[10]
  Potency: 0.0794 µM (active)
[11]
  Potency: inactive
[12]
  Potency: inactive
[13]
  outcome: inactive
[14]; parasite line A
  activity, negative = inhibition: 9.1%
[14]; parasite line B
  activity, negative = inhibition: 1.72%
3D7
  Potency: inactive
7G8
  Potency: inactive
AA1029
  Potency: inactive
AS120
  Potency: inactive
ATS189
  Potency: inactive
ATS95
  Potency: inactive
C2A
  Potency: inactive
CP185
  Potency: inactive
CP191
  Potency: inactive
CP192
  Potency: inactive
CP194
  Potency: inactive
CP201
  Potency: inactive
CP203
  Potency: inactive
CP211
  Potency: inactive
CP215
  Potency: inactive
CP217
  Potency: inactive
CP237
  Potency: inactive
CP238
  Potency: inactive
CP247
  Potency: inactive
CP250
  Potency: inactive
CP252
  Potency: inactive

Reference: PubChem BioAssay (NCATS)
